A selection: hits, their analogues and other compounds. The true share with any hit is near 11%.
Tau fluor counter: Counterscreen qHTS for Inhibitors of Tau Fibril Formation, Fluorescence Polarization. tau K18 P301L Alexa594 fluorescence, heparin fibrillization. Potency, µM (series often up to 57.7 µM). hit rate 0.93% among 280,000. AID 1463, 2008; further: nearly all actives have a fitted effect of over 55% in size
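Human K18 P301L tau (15 uM unlabeled plus 0.24 uM Alexa 594-labeled, final) in 100 mM sodium acetate pH 7 was mixed with compound and 20 uM heparin and incubated 6 hr at 37 C.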
Tau FP inhib: qHTS for Inhibitors of Tau Fibril Formation, Fluorescence Polarization; Microtubule-associated protein tau (Homo sapiens), P10636; K18 P301L tau heparin fibrillization, Alexa594 FP, 6 h; Potency, µM (titrated, usually from 57.7 µM), actives largely listed as inhibitors; hit rate 0.39% among 280,000; AID 1468, 2008; further: nearly all actives have a fitted effect of over 55% in size
Target sequence (P10636 561-689 P618L limits assumed): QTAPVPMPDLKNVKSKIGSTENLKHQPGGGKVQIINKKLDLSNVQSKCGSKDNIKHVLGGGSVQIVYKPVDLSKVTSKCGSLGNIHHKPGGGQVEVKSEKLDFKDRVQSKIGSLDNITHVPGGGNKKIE
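Read-out: fluorescence polarization of Alexa 594-labeled tau (0.24 uM), 555 nm excitation, 632 nm emission. Mixtures held 15 uM unlabeled K18 P301L, compound and 20 uM heparin, pH 7 acetate buffer, incubated 6 hr at 37 C.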
G9a inh: qHTS Assay for Inhibitors of Histone Lysine Methyltransferase G9a; G9a H3K9 monomethylation, AlphaScreen, 2 h; Histone-lysine N-methyltransferase EHMT2 (Homo sapiens), Q96KQ7; Potency, µM (doses to about 102 µM), usual class: inhibitors; hit rate 8.8% among 350,000; further: nearly all actives have a fitted effect of over 75% in size
Target sequence (Q96KQ7 913-1193 limits assumed): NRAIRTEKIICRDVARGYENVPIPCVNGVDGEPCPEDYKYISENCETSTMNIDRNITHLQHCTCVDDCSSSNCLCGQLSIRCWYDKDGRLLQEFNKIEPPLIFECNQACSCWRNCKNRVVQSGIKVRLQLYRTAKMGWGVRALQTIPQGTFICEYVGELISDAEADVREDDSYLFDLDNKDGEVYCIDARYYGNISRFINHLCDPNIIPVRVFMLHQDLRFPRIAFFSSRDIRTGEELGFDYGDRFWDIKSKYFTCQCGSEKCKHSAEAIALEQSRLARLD
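Methyltransferase reactions run at room temperature for 2 h (20 nM enzyme, 500 nM biotin-H3K9 peptide, 20 uM SAM) after a 15 min compound preincubation; product detected by AlphaScreen beads and anti-H3K9me1 antibody.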
Tau fibril ThT: qHTS for Inhibitors of Tau Fibril Formation, Thioflavin T Binding | Microtubule-associated protein tau (Homo sapiens), P10636 | recombinant tau K18 P301L (four-repeat tau fragment), heparin-induced fibrillization, ThT fluorescence | Potency, µM (titrated, usually from 57.4 µM), most hits filed as inhibitors | hit rate 2.1% among 270,000; further: nearly all actives have a fitted effect of over 55% in size
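In this qHTS, human K18 P301L tau is incubated with compound and heparin for 6 hr at 37 C, and Thioflavin T fluorescence then reports fibril load.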
Coupling enz: qHTS Assay for Inhibitors of Fructose-1,6-bisphosphate Aldolase from Giardia Lamblia: Coupling assay counterscreen. hit rate 0.67% among 290,000. AID 2472, 2010. activity change, negative = inhibition, % at 58.2 µM, hits read low. coupling enzyme system counterscreen, AmpLite Red fluorescence; in the data active means activity change below about -30%
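Fluorescence at 525 nm excitation and 598 nm emission measured inhibition of the coupled detection system without aldolase. Compounds (at 57.5 uM final) were preincubated 10 min at room temperature with coupling enzyme reagent before a 20 min substrate/AmpLite Red step.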
Sfp PPTase inh: qHTS Assay for Inhibitors of Bacillus subtilis Sfp phosphopantetheinyl transferase (PPTase) | hit rate 3.5% among 310,000 | Biochemical Sfp PPTase activity, qHTS | Potency, µM, usual class: inhibitors | 4'-phosphopantetheinyl transferase ffp (Bacillus subtilis), Q9F4F7;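 further: the enzyme is Sfp with the accession as filed and its product quenches rhodamine fluorescence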
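Compounds were incubated with enzyme (final 15 nM) for 15 min at room temperature before substrate addition started the reaction. Fluorescence at 525 nm excitation, 598 nm emission was recorded immediately and after 30 minutes.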
Hits are given with their value; i = inactive; ? = inconclusive; nt = no result shown; ! = a repeat was not active; [ ] = remark or other dose. Unless noted, the call rests on the fitted dose curve; in most records, active means well fitted curve in the direction sought with a large enough effect; inconclusive means small, poorly fitted or top-dose-only effect, or another doubt; inactive means no such curve, though single readings can be large; an effect the other way counts as inactive or inconclusive.

SMILES	Tau fluor counter	Tau FP inhib	G9a inh	Tau fibril ThT	Coupling enz	Sfp PPTase inh
Cc1ccc(-n2c(=O)cc(N3CCN(c4ccccc4Cl)CC3)[nH]c2=O)cc1	i	i	i	i	nt	nt
COc1ccc(C2=NNC(c3cc(Cl)cc4c3OCOC4)C2)c(O)c1 (centres undefined)	i	i	50.1µM	i	i	i
S=c1[nH]nc(-c2ccc3ccccc3n2)n1-c1ccc2ncccc2c1	i	i	2µM	?	i	?
COc1ccc(Nc2nc(-c3ccccc3)c3cc(Br)ccc3n2)cc1	?	i	13µM	?	nt	nt
COc1cccc(S(=O)(=O)NCc2ccc(C(=O)NCc3ccco3)cc2)c1	i	i	45µM	i	i	?
COCCN=C1NC(=O)C(CC(=O)Nc2cccc(Cl)c2C)S1 (centres undefined)	i	i	50µM	i	i	i
O=C(NC1(C(F)(F)F)NC(=O)N(Cc2ccco2)C1=O)c1cccs1 (centres undefined)	i	i	?	i	i	35.5µM
CC1=C/C(=N\Nc2ccccc2[N+](=O)[O-])CC(C)(C)C1	i	i	3.5µM	?	i	i
CCOc1ccc(NC(=O)Cn2c(=O)n(CCCCCC(=O)NCc3ccccc3)c(=O)c3sccc32)cc1	i	i	i	i	nt	nt
CC(C)n1c(=S)[nH]c2c1c(=O)[nH]c(=O)n2C	i	?	?	?	i	10µM
CCN(CC)c1ccc(NC(=O)c2c(C)nn(-c3ccc(F)cc3)c2-n2cccc2)c(C)c1	i	?	3.2µM	?	nt	nt
O=C1CC(C(=O)Nc2cccc(Cl)c2)n2ncnc2N1 (centres undefined)	i	i	i	i	i	i
CCN(CC)c1ccc(NC(=O)COc2ccccc2C)cc1S(=O)(=O)Nc1ccccc1OC	i	i	10µM	i	i	20µM
CCOC(=O)c1ccccc1NC(=O)CN(c1ccccc1OC)S(=O)(=O)c1ccc(C)cc1	i	?	i	i	nt	nt
CC(=O)c1cccc(NC(=O)CCn2nc(C)c(S(=O)(=O)N3CCCCC3)c2C)c1	i	i	i	i	nt	nt
Cc1nc(-c2ccccc2)nc2sc(C(=O)c3ccc(F)cc3)c(N)c12	?	?	i	?	i	i
CC1CC(C)CN(CCCOc2ccccc2[N+](=O)[O-])C1 (centres undefined)	i	i	14µM	i	i	i
Cc1cccc(N2CCN(C3(c4ccccc4)C(=O)c4ccccc4C3=O)CC2)c1C	i	i	?	i	nt	nt
O=C(NCC(c1cccnc1)N1CCc2ccccc21)c1cccc(F)c1 (centres undefined)	i	i	i	i	nt	nt
COc1ccc(C2NC(=O)N(C)C3=C2C(=O)N(c2ccc(Br)cc2)C3)cc1 (centres undefined)	i	i	i	?	nt	nt
CC1CCN(c2c([N+](=O)[O-])nn(-c3ccc4c(c3)OCCO4)[n+]2[O-])CC1	?	?	35µM	?	i	i
Cc1ccc(CN2CCNC(=O)C2CC(=O)NC2CCCCCC2)cc1 (centres undefined)	nt	nt	56µM	nt	nt	i
Cc1ccc(NC(=O)Cn2c(=O)n(-c3ccc(C)cc3)c(=O)c3ccc(C(=O)NCc4ccccc4Cl)cc32)cc1	i	i	i	?	nt	nt
CC([NH2+][O-])C(C)(C)NO (centres undefined)	i	i	17.8µM	i	i	?
COc1ccccc1C(=O)N1CCN(Cc2cccnc2)CC1	nt	nt	10µM	nt	i	63µM
SMILES	Tau fluor counter	Tau FP inhib	G9a inh	Tau fibril ThT	Coupling enz	Sfp PPTase inh
COc1ccc(CN(C(=O)c2ccc(-c3ccccc3)[nH]2)C(C(=O)NC(C)(C)C)c2ccncc2)cc1 (centres undefined)	i	i	?	?	i	45µM
O=C(Nc1cccnc1)c1ccc(NS(=O)(=O)c2cc([N+](=O)[O-])ccc2Cl)cc1	i	i	50µM	?	i	i
O=C(Nc1cccc(Cl)c1)c1ccccc1	nt	nt	i[12.7 µM]	nt	nt	nt
CCc1ccccc1NS(=O)(=O)c1ccc2[nH]cc(C(=O)NC3CCCC3)c(=O)c2c1	?	13µM	i	i	i	i
COc1cc(C2NC(=O)NC(C)=C2C(=O)OC(C)(C)C)ccc1OCC(=O)O (centres undefined)	i	i	i	i	i	i
CCOC(=O)c1c(NC(=O)c2cc(CC)on2)sc(C)c1C	i	i	7.08µM	?	nt	nt
COc1ccccc1C(=O)N1c2ccccc2C(C)(c2ccc(Cl)cc2)CC1(C)C (centres undefined)	i	i	i	i	nt	nt
COc1ccc(CCNCC(O)COc2cccc(Br)c2)cc1 (centres undefined)	i	i	i	i	i	i
COc1cccc(NC(=O)Nc2cccc(C(=O)O)c2)c1	i	i	i	i	i	i
O=[N+]([O-])c1ccccc1OCCCN1CCc2ccccc2C1	nt	nt	?	nt	i	i
Cc1ccc(NC(=O)CN2CCN(S(=O)(=O)c3cccs3)CC2)cc1S(=O)(=O)N(C)C	i	i	i	i	i	i
CCOC(=O)c1ccccc1NC(=O)N(C(C)C)C1CCN(C(C)=O)CC1	i	i	i	i	nt	nt
CCOC(=O)c1cc(-c2ccc(OC)cc2)n(CCC(=O)NCc2ccc(OC)cc2)c1C	i	i	i	i	nt	nt
O=C(O)c1cc(N/N=C/c2cccs2)ccc1Cl	i	i	?	?	i	i
CCOC(=O)C1=NNC(C(=O)c2ccccc2)C1c1ccc(C)cc1 (centres undefined)	i	i	i	?	i	i
COc1ccccc1CNC(=O)C1=CCN(S(=O)(=O)c2ccc(C)cc2)CC1	i	i	50µM	nt	i	i
COc1cccc(NC2=Nc3cccc4cccc2c34)c1	?	i	?	11µM	i	i
Cc1c(C(=O)NCc2ccc(Cl)cc2)sc2nc3n(c(=O)c12)CCCCC3	i	i	28µM	i	nt	nt
NC(=O)CC(NC(=O)Cc1cccc2ccccc12)c1ccc(N2CCC(N3CCCCC3)CC2)c([N+](=O)[O-])c1 (centres undefined)	nt	nt	nt	nt	i	i
COc1ccc(NC(=O)c2ccc3c(c2)N(Cc2cccc(Cl)c2)C(=O)c2ccccc2S3(=O)=O)cc1Cl	i	16µM	i	i	nt	nt
CCOc1ccccc1NC(=O)C1CCCN1S(=O)(=O)c1ccc2nc(-c3ccccc3)[nH]c2c1 (centres undefined)	10µM[quencher]	?	i	i	nt	nt
CCOC(=O)C1=C(CS(=O)(=O)c2ccc(F)cc2)NC(=O)NC1c1ccc(O)c(O)c1 (centres undefined)	nt	nt	14µM	nt	i	i
CC(=O)Nc1ccc(NC(=O)c2ccc3c(c2)NC(=O)c2ccccc2S3)cc1	?	i	i	?	nt	nt
COc1cccc(Nc2n[nH]c(=S)s2)c1	i	i	1.4µM	i	i	50µM
O=C(COC(=O)c1ccc(F)c(S(=O)(=O)N2CCOCC2)c1)Nc1ccc2c(c1)OCO2	nt	nt	i	nt	nt	nt
CN(C)CCNc1oc(COc2ccc(-c3ccccc3)cc2)nc1C#N	i	i	45µM	i	i	i

Screening results from PubChem.
